Results from PubChem BioAssay (Tox21).
Results filed as inconclusive are left out. The source made the active and inactive calls. Unless noted, calls follow the shape of the dose curve; as a rule, active = well fitted curve in the direction sought with a large enough effect in the repeat runs; inconclusive = weak or mixed curves; inactive = no such curve, though single readings can be large; an effect the other way counts as inactive or inconclusive.

Assays:
[1] = molecular target: Estrogen receptor (Homo sapiens) (UniProt P03372); experiment: qHTS assay to identify small molecule agonists of the estrogen receptor alpha (ER-alpha) signaling pathway in the presence of an antagonist (AID 1259383; calls by dose curve; also: top concentration of the series differs between compounds; nearly all actives have a fitted effect of over 15% in size)
Sequence of Estrogen receptor (Homo sapiens) (P03372 whole entry, looked up): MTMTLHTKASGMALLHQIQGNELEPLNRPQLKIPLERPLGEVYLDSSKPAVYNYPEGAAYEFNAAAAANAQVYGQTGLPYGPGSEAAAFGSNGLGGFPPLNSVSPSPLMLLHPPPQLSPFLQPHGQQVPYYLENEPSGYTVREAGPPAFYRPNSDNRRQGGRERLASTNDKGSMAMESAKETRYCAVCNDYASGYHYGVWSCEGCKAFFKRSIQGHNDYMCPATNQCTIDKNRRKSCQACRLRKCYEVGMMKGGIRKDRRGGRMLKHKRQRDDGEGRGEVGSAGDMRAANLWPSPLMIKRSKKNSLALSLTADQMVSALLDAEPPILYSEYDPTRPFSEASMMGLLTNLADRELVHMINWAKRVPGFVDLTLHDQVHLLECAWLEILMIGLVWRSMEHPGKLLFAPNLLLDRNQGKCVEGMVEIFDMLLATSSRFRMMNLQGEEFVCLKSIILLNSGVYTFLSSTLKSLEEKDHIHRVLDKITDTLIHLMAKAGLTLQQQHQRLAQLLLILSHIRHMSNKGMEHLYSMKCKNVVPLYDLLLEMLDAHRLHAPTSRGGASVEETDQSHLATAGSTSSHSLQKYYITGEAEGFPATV
Procedure, shortened: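 Stably transfected VM7Luc4E2 reporter cells, kept 5 days in charcoal-stripped serum, received ICI-182,780 at 10.0nM final before compound addition. Following 22hr incubation at 37C and 5% CO2, luciferase signal was read by luminescence.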

[2] = qHTS assay to identify small molecule agonists or antagonists of the thyroid stimulating hormone receptor (TSHR) signaling pathway - wild type cell line counter screen (AID 1259384; calls by dose curve)
Procedure, shortened: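 Wild-type Hek293 cells, 800/well, 18 h at 37C, then compound with Ro20-1724 for 30 min RT. cAMP by HTRF (cAMP-d2/anti-cAMP cryptate), 1 h RT, fluorescence read. 15 concentrations, triplicates.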

[3] = molecular target: Thyrotropin receptor (Homo sapiens) (UniProt P16473); experiment: qHTS assay to identify small molecule antagonists of the thyroid stimulating hormone receptor (TSHR) signaling pathway (AID 1259385; calls by dose curve; also: nearly all actives have a fitted effect of over 20% in size)
Sequence of Thyrotropin receptor (Homo sapiens) (P16473 whole entry, looked up): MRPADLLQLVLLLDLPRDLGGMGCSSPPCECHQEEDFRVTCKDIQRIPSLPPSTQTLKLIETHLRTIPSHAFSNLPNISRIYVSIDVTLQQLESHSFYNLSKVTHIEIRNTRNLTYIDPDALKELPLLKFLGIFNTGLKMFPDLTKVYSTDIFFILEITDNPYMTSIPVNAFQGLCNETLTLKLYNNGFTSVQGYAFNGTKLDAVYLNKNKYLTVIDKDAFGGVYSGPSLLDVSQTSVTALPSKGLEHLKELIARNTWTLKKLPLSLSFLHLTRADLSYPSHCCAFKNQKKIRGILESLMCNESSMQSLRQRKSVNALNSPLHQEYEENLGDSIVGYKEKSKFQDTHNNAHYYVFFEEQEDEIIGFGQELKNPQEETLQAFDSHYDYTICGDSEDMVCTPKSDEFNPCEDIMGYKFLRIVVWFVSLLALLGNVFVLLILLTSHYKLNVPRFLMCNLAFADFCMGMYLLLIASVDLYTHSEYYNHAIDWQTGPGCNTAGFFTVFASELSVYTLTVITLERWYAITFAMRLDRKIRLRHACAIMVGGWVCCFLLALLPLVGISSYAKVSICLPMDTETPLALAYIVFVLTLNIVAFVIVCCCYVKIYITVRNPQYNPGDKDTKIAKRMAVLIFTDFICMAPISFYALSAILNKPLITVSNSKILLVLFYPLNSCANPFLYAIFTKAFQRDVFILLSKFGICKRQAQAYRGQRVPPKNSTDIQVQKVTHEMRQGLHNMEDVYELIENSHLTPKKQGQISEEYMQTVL
Procedure, shortened: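 TSHR-HEK293 cells (800/well) plated 18 h, then compounds with Ro20-1724 and TSH at 1.5 ng/mL final, 30 min at room temperature. cAMP quantified by HTRF (cAMP-d2/anti-cAMP-cryptate, 1 h); 15 concentrations in triplicate.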

[4] = qHTS assay to identify small molecule agonists of the estrogen receptor alpha (ER-alpha) signaling pathway in the presence of an antagonist - cell viability counter screen (AID 1259386);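 also: series mostly up to about 92 µM; cells exposed to compounds for 22 h at 37 °C before the viability read; nearly all actives have a fitted effect of over 30% in size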
Procedure, shortened: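 Viability counter screen using VM7Luc4E2 (full-length ER-alpha, four ERE-luciferase). The cells were treated with compounds alongside ICI-182,780 10.0nM for 22hr, and live-cell protease fluorescence was quantified with CellTiter-Fluor.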

[5] = qHTS assay to identify small molecule agonists of the progesterone receptor (PR) signaling pathway - cell viability counter screen (AID 1346799; calls by dose curve; also: nearly all actives have a fitted effect of over 45% in size)
Procedure, shortened: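 PR-UAS-bla HEK293T cells, 3,000 per well in medium with 2% charcoal-stripped FBS, were preincubated 6 hr at 37C, then exposed to compounds for 16 hr; viability was read as CellTiter-Glo luminescence after 30 min at room temperature.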

[6] = qHTS assay to identify small molecule antagonists of the TGF-beta/Smad signaling pathway - cell viability counter screen (AID 1346824); also: nearly all actives have a fitted effect of over 50% in size
Procedure, shortened: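 SBE-bla HEK 293T cells, incubated overnight, then compound plus 0.25 ng/mL TGF-beta1 (stock added) for 5 hr at 37 C. Viability was read in the same wells by CellTiter-Glo luminescence after 30 min at room temperature.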

[7] = qHTS assay to identify small molecule agonists of the TGF-beta/Smad signaling pathway - cell viability counter screen (AID 1346829); also: top concentration of the series differs between compounds; nearly all actives have a fitted effect of over 45% in size
Procedure, shortened: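 Same-well cytotoxicity: CellTiter-Glo added after the 2 hr room-temperature beta-lactamase substrate step, luminescence measured 30 min later; cells had 5 hr of compound at 37 C.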

[8] = qHTS assay to identify small molecule agonists of the TGF-beta/Smad signaling pathway (AID 1346859; active = well fitted activation curve with a large enough effect in the signal ratio in the repeat runs, not every such curve was filed as active; the % refers to the signal ratio; also: series mostly up to about 77 µM)
Procedure, shortened: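 HEK 293T cells stably carrying a beta-lactamase reporter driven by the Smad binding element were seeded overnight, exposed to DMSO-dissolved compounds for 5 hr at 37 C, 5% CO2, then loaded with FRET substrate for 2 hr at room temperature.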

[9] = Human pregnane X receptor (PXR) small molecule agonists, qHTS cell viability counter screen (AID 1346977); also: nearly all actives have a fitted effect of over 50% in size
Procedure, shortened: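 PXR-Luc HepG2 cells in medium with 5% charcoal-stripped FBS were pre-incubated 5hr, then exposed to compounds for 24hr at 37C. Viability was read in the same wells by CellTiter-Fluor fluorescence, reagent added after 23hr with a 1hr incubation.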

[10] = Caspase-3/7 induction in HepG2 cells by small molecules, qHTS assay (AID 1346978); also: nearly all actives have a fitted effect of over 15% in size
Procedure, shortened: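 Wild-type HepG2 cells, 2,000/well, settled 5 hr at 37 C and 5% CO2, then compound-treated for 17 hr; caspase-3/7 activity read by luminescent Caspase-Glo 3/7 after 30 min at room temperature.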

[11] = Caspase-3/7 induction in CHO-K1 cells by small molecules, qHTS cell viability counter screen (AID 1346979); also: nearly all actives have a fitted effect of over 35% in size
Procedure, shortened: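 Wild-type CHO-K1 cells were seeded at 1,500 per well, rested 5hr at 37 C, then exposed to compounds in DMSO. After 16hr, CellTiter-Fluor reagent was added and fluorescence read 1hr later as the viability measure.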

[12] = Caspase-3/7 induction in CHO-K1 cells by small molecules, qHTS assay (AID 1346980); also: nearly all actives have a fitted effect of over 15% in size
Procedure, shortened: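 Wild-type CHO-K1 cells exposed to compounds for 17hr at 37 C, 5% CO2. Caspase-3/7 activity then measured by Caspase-Glo 3/7 luminescence after 30min at room temperature.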

[13] = Caspase-3/7 induction in HepG2 cells by small molecules, qHTS cell viability counter screen (AID 1346981); also: series mostly up to about 92 µM; nearly all actives have a fitted effect of over 30% in size
Procedure, shortened: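 Viability determined by CellTiter-Fluor fluorescence in HepG2 wells also used for the luminescent Caspase-Glo 3/7 read. Compounds were present for 16 hr at 37 C, 5% CO2 before reagent addition.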

[14] = molecular target: Nuclear receptor subfamily 1 group I member 2 (Homo sapiens) (UniProt O75469); experiment: Human pregnane X receptor (PXR) small molecule agonists, qHTS assay (AID 1346982); also: nearly all actives have a fitted effect of over 35% in size
Sequence of Nuclear receptor subfamily 1 group I member 2 (Homo sapiens) (O75469 whole entry, looked up): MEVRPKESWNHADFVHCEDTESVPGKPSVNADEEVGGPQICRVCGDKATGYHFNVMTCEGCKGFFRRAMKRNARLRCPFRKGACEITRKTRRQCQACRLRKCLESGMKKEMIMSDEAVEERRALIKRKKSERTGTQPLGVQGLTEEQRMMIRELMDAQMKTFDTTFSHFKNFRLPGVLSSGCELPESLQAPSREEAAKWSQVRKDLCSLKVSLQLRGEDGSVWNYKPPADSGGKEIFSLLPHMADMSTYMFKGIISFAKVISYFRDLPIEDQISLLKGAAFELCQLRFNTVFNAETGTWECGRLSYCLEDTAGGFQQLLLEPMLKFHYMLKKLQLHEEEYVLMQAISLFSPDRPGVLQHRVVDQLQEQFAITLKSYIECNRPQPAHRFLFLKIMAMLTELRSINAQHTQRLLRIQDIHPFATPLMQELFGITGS
Procedure, shortened: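 Compound-induced hPXR transactivation of a CYP3A4 luciferase reporter was scored in HepG2 PXR-Luc cells over 24 hr at 37 C, 5% CO2, by luminescence.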

[15] = molecular target: Nuclear receptor subfamily 1 group I member 2 (Rattus norvegicus) (UniProt Q9R1A7); experiment: Rat pregnane X receptor (rPXR) activation by small molecules, qHTS assay (AID 1346983); conditions: rPXR luciferase reporter cells, One-Glo luminescence, 24 h; max activation: active compounds read high; also: nearly all actives have a fitted effect of over 20% in size
Sequence of Nuclear receptor subfamily 1 group I member 2 (Rattus norvegicus) (Q9R1A7 whole entry, looked up): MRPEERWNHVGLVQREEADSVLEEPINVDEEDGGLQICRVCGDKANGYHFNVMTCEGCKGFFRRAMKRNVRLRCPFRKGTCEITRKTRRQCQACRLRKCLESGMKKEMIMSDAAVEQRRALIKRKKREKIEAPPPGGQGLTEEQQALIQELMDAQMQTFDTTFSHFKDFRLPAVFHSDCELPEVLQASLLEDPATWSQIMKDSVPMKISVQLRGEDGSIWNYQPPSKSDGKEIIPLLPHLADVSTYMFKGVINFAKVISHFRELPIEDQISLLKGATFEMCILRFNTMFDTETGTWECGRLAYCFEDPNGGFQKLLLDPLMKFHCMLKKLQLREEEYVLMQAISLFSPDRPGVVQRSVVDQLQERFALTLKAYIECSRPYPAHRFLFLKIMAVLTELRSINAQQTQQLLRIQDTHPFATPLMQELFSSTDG
Procedure, shortened: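 Cell-based rPXR activation assay: rPXR cells, 2,000 per well, rested 5hr at 37 C, then exposed to compounds in DMSO for 24 hr at 37 C. Luciferase activity read by One-Glo luminescence after 30 min at room temperature.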

[16] = molecular target: Progesterone receptor (Homo sapiens) (UniProt P06401); experiment: qHTS assay to identify small molecule agonists of the progesterone receptor (PR) signaling pathway (AID 1346784; calls by dose curve; also: nearly all actives have a fitted effect of over 30% in size)
Sequence of Progesterone receptor (Homo sapiens) (P06401 whole entry, looked up): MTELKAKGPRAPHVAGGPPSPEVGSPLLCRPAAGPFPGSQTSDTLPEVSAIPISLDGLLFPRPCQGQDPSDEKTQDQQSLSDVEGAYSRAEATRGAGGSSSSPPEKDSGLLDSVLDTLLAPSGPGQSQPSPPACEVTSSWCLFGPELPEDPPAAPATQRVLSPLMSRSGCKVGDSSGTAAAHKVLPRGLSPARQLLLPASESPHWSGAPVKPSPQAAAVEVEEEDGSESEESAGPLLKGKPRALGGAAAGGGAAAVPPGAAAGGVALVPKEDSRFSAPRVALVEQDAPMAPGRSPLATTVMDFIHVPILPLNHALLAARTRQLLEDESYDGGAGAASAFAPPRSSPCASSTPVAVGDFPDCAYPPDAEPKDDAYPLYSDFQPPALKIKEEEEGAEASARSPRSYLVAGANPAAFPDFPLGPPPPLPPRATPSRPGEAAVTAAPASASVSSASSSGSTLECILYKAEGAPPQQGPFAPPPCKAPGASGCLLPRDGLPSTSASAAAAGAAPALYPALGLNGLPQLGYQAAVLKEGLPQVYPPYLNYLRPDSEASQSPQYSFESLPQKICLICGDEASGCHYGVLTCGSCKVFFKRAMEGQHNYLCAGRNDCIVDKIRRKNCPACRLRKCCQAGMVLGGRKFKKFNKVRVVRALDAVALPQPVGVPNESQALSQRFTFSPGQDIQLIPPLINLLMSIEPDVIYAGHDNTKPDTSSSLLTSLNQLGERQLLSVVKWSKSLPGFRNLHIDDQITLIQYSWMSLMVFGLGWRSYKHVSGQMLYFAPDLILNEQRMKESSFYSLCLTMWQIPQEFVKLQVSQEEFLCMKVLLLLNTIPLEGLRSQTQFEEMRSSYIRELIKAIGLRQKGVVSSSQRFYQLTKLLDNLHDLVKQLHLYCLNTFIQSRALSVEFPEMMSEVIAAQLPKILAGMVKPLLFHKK
Procedure, shortened: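 PR-UAS-bla HEK 293T cells carrying a UAS-driven beta-lactamase reporter were seeded in medium with 2% charcoal-stripped FBS, preincubated 6 hr at 37C, then exposed to compounds in DMSO for 16 hr; agonism was read by LiveBLAzer B/G FRET fluorescence.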

[17] = qHTS assay to identify small molecule antagonists of the progesterone receptor (PR) signaling pathway - cell viability counter screen (AID 1346798); also: series mostly up to about 92 µM; nearly all actives have a fitted effect of over 50% in size
Procedure, shortened: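 PR-UAS-bla HEK293T cells in medium with 2% charcoal-stripped FBS were treated with compounds plus R5020 for 16 hr at 37C. Cell viability was then read by CellTiter-Glo luminescence after 30 min at room temperature in the same wells.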

[18] = molecular target: Thyrotropin-releasing hormone receptor (Homo sapiens) (UniProt P34981); experiment: qHTS assay to identify small molecule antagonists of the thyrotropin-releasing hormone receptor (TRHR) signaling pathway (AID 1346877; active = well fitted inhibition curve with a large enough effect in the repeat runs, not every such curve was filed as active; also: series mostly up to about 51 µM)
Sequence of Thyrotropin-releasing hormone receptor (Homo sapiens) (P34981 whole entry, looked up): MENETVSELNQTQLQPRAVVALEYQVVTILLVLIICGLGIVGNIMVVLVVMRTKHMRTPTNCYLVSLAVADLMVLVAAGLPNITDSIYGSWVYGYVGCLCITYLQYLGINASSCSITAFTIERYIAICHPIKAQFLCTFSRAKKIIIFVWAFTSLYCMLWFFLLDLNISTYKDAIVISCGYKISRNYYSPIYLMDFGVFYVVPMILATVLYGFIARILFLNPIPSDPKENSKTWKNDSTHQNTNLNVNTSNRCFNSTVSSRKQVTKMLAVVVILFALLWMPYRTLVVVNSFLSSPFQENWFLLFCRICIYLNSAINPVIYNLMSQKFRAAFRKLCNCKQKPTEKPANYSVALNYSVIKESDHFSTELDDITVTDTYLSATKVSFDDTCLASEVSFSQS
Procedure, shortened: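 Following an 18 h incubation at 37 °C and a 2 h calcium dye load, TRHR-HEK293 cells were exposed to compound (5 min, room temperature) and challenged with TRH, 1 nM final.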

[19] = molecular target: Thyrotropin-releasing hormone receptor (Homo sapiens) (UniProt P34981); experiment: qHTS assay to identify small molecule agonists of the thyrotropin-releasing hormone receptor (TRHR) signaling pathway (AID 1346891; calls by dose curve; also: series mostly up to about 58 µM)
Procedure, shortened: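 TRHR-expressing HEK293 cells were plated 18 h at 37 °C/5% CO2, loaded with calcium dye 2 h at 37 °C, then given compound in DMSO; fluorescence was read kinetically for 3 min at 1 s intervals.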

[20] = molecular target: Progesterone receptor (Homo sapiens) (UniProt P06401); experiment: qHTS assay to identify small molecule antagonists of the progesterone receptor (PR) signaling pathway (AID 1346795; active = well fitted inhibition curve with a large enough effect in the signal ratio in the repeat runs, not every such curve was filed as active; the % refers to the signal ratio)
Procedure, shortened: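 PR-UAS-bla HEK293T cells carrying a UAS-driven beta-lactamase reporter were plated in medium with 2% charcoal-stripped FBS and rested 6 hr at 37C. Compounds were added with 1 nM R5020 (final) for 16 hr, then FRET substrate loaded 2 hr at room temperature.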
% is scaled to controls: 0 for no effect and ±100 for the full control effect.

CCOC(=O)[C@H](CCc1ccccc1)N[C@H]1CS[C@H](c2cccs2)CN(CC(=O)O)C1=O
inactive: Potency [1] | outcome [2] | outcome [3] | outcome [4] | Potency [5] | outcome [6] | outcome [7] | outcome [8] | outcome [9] | outcome [10] | Potency [11] | outcome [12] | outcome [13] | Potency [14] | max activation [15] -2.69%

NCC1CCC(C(=O)Oc2ccc(CCC(=O)O)cc2)CC1 (stereo not drawn)
inactive: Potency [1] | outcome [2] | outcome [3] | outcome [4] | Potency [16] | outcome [17] | Potency [5] | outcome [6] | outcome [7] | outcome [8] | outcome [18] | Potency [19] | outcome [9] | outcome [10] | Potency [11] | outcome [12] | outcome [13] | Potency [14] | max activation [15] -5.61%

O=Cc1ccc(C(=O)O)cc1
inactive: Potency [1] | outcome [2] | outcome [3] | Potency [16] | Potency [20] | outcome [17] | Potency [5] | outcome [6] | outcome [7] | outcome [8] | outcome [18] | Potency [19] | outcome [9] | outcome [10] | Potency [11] | outcome [12] | outcome [13] | Potency [14]

CC(C)(C)C(=O)NCCCC(=O)O
inactive: Potency [1] | outcome [2] | outcome [3] | outcome [4] | outcome [17] | Potency [5] | outcome [7] | outcome [8] | outcome [18] | Potency [19] | outcome [9] | outcome [10] | Potency [11] | outcome [12] | outcome [13] | Potency [14] | max activation [15] -1.4%

CCN1CCN(C(=O)N[C@@H](C(=O)N[C@@H]2C(=O)N3[C@@H]2SC(C)(C)[C@H]3C(=O)O)c2ccccc2)C(=O)C1=O
inactive: Potency [1] | outcome [2] | outcome [3] | outcome [4] | Potency [16] | outcome [17] | Potency [5] | outcome [6] | outcome [7] | outcome [8] | outcome [18] | Potency [19] | outcome [9] | outcome [10] | Potency [11] | outcome [12] | outcome [13] | Potency [14]

C=CCCCCCCCCCCCCCC
inactive: activation [1] -0.0008% [at 19 µM] | cAMP activity change [2] 3.16% [at 18.9 µM] | activity change, negative = inhibition [3] 0.749% [at 19 µM] | activity change, negative = cytotoxicity [4] 1.42% [at 19 µM] | activity change, negative = cytotoxicity [17] 6.76% [at 18.9 µM] | activity change, negative = cytotoxicity [5] 11.1% [at 19 µM] | viability change, negative = cytotoxic [6] -0.4% [at 15.8 µM] | activity change, negative = cytotoxicity [7] 9.91% [at 15.8 µM] | activity, negative = inhibition [18] 2.16% [at 10.5 µM] | activation [19] -0.0775% [at 11.8 µM] | activity change, negative = cytotoxicity [9] 1.28% [at 19 µM] | caspase activation [10] 1.32% [at 19 µM] | activity change, negative = cytotoxicity [11] 5.54% [at 19 µM] | caspase-3/7 activation [12] 1.16% [at 19 µM] | activity change, negative = cytotoxicity [13] -0.984% [at 19 µM] | activation [14] 1.1% [at 19 µM]
